{"source": "PubChem BioAssay AID2284344", "about": "(EPA ToxCast)", "note": "Results filed as inconclusive are left out. The source made the active and inactive calls. The calls were made as follows: active = hit-call score of the fitted dose curve at least 0.9, where 1 is the maximum; inconclusive = response in the unintended direction; inactive = score below 0.9."}
{"system": "frog Peroxisome Proliferator-activated Receptor-alpha (PPARa), gene 398843", "assay": "ATG_frPPARa_EcoTox2: Attagene TRANS-FACTORIAL EcoTox-2 HepG2 Assay for frog Peroxisome Proliferator-activated Receptor-alpha (PPARa)", "description": "ATG_EcoTox2 is a cell-based, multiplexed assay created by modifying the existing Attagene TRANS-FACTORIAL system to include a panel of nuclear receptors from some or all the following species: human (Homo sapiens), african clawed frog (Xenopus laevis), rainbow trout (Oncorhynchus mykiss), japanese medaka (Oryzias latipes), and zebrafish (Danio rerio). The ECOTOX2-FACTORIAL format uses HepG2, a human liver cell line, with measurements taken at 24 hours after chemical dosing in a 24-well plate. ATG_frPPARa_EcoTox2 is one of 29 assay components calculated in the ATG_EcoTox2 assay. It is designed to make measurements of mRNA induction, a form of inducible reporter, as detected with fluorescence intensity signals by Reverse transcription polymerase chain reaction (RT-PCR) and Capillary electrophoresis technology.The assay endpoint ATG_frPPARa_EcoTox2 was analyzed in the positive analysis fitting direction relative to DMSO as the negative control and baseline of activity. Using a type of inducible reporter, measures of mRNA for gain-of-signal activity can be used to understand the reporter gene at the transcription factor-level as they relate to the gene PPARa. Furthermore, this assay endpoint can be referred to as a primary readout, because this assay has produced multiple assay endpoints where this one serves a reporter gene function. To generalize the intended target to other relatable targets, this assay endpoint is annotated to the nuclear receptor intended target family, where the subfamily is non-steroidal.\nHuman liver HepG2 cells are transiently transfected with multiple reporter transcription units (MRTUs) in 6-well plates using FuGene 6 reagent (Roche; 3 ml FuGene/1 mg DNA). The MRTU constructs are regulated by a cis-regulating element (promoter). Each RTU expresses a GAL4-UAS that regulates the transcription of a nearby target reporter gene sequence. A major difference between the CIS and TRANS system is that in CIS activities of endogenous TFs are measured, whereas the TRANS assay evaluates changes in activities of exogenous, chimeric NR-Gal4 proteins. […] At the end of 24 hour incubation, total RNA was isolated using TriZol reagent (Invitrogen). The isolated RNA is then reverse-transcribed using oligo(dT) primer and Mo-MLV reverse transcriptase (Invitrogen) with DNAse I (Ambion) treatment for 30 min. The one-tenth of the produced cDNA was amplified by PCR using Taq DNA polymerase (Invitrogen) and two reporter sequence-specific primers. […] The fragments were purified using Qiaquick PCR columns (Qiagen), analyzed on an ABI 3130xL genetic analyzer (Applied Biosystems) with peak positions identified by using a set of X-rhodamine (ROX)-labeled MapMarker1000 molecular weight standards (BioVentures). […]"}
{"smiles": "O=S(=O)(O)C(F)(F)C(F)(F)C(F)(F)C(F)(F)C(F)(F)C(F)(F)F", "outcome": "inactive"}
{"smiles": "[Cl][Sn]([c]1ccccc1)([c]1ccccc1)[c]1ccccc1", "outcome": "inactive"}
{"smiles": "O=C(O)C(F)(F)C(F)(F)C(F)(F)C(F)(F)C(F)(F)C(F)(F)C(F)(F)F", "AC50": "75 µM (active)"}
{"smiles": "O=P(Oc1ccccc1)(Oc1ccccc1)Oc1ccccc1", "outcome": "inactive"}
